The values below come from PubChem BioAssay (NCI).

This is part of a sample that, as a whole, favours compounds with a hit. Of some 83,000 tested, about 20% had one in any assay.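 Single-dose data. Exposure time 48 hours. Values below 10 considered active.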 Unmarked numbers belong to inactive results. Activity calls are given as the source filed them.

Test systems include DU-145 prostate; K-562 leukemia; MALME-3M melanoma; MDA-MB-231 breast; RXF 393 renal; SF-268 CNS; SF-295 CNS; SF-539 CNS; UACC-257 melanoma; M14 melanoma.
What all share (test): NCI-60 one-dose screen, 48 h (100 = growth as untreated, 0 = no growth, -100 = all killed)
Holding throughout (settings): 10 µM unless noted

With `COC(=O)[C@@H](C[C@H](Cc1ccccc1)NC(=O)c1csc([C@@H](C[C@H](C(C)C)N(C)C(=O)[C@@H](NC(=O)[C@H]2CCCCN2C)C(C)C)OC(C)=O)n1)NC(=O)OCc1ccccc1`, the growth with DU-145 prostate is -3.78% [9.5 µM] (active); in the assay with K-562 leukemia, 2.99% [9.5 µM] (active); in the assay on MALME-3M melanoma, -42.5% [9.5 µM] (active); with MDA-MB-231 breast it was 18.6% [9.5 µM]; in the assay on RXF 393 renal, 39.8% [9.5 µM]; with SF-268 CNS, 15.2% [9.5 µM]. The growth is 3.92% [9.5 µM] (active) in the assay on SF-295 CNS, -19.1% [9.5 µM] (active) with SF-539 CNS, 6.49% [9.5 µM] (active) in the assay on UACC-257 melanoma and -41.7% [9.5 µM] (active) in the assay with M14 melanoma.
In the case of `CS(=O)(=O)CCN1CC2CCCC(C2)C1`, the growth was 102% with DU-145 prostate; 113% in the assay with K-562 leukemia; 111% in the assay on MALME-3M melanoma; 105% with MDA-MB-231 breast; 107% with RXF 393 renal; 102% with SF-268 CNS. In addition, the growth in the assay with SF-295 CNS was 108%; in the assay with SF-539 CNS, 100%; in the assay with UACC-257 melanoma, 104%; with M14 melanoma it was 98.6%.
`CC(=O)OCc1cc[c]([Hg][Cl])o1`: the growth with DU-145 prostate was 84.2%; in the assay on K-562 leukemia it was 7.96% (active); with MALME-3M melanoma it was -39.7% (active); in the assay with MDA-MB-231 breast it was 26%; with RXF 393 renal, -38.7% (active); in the assay on SF-268 CNS it was 22.5%. Besides, the growth in the assay with SF-295 CNS is 78.1%; in the assay with SF-539 CNS it was 44.2%; in the assay on UACC-257 melanoma, 53.5%; in the assay on M14 melanoma, 13%.
On to `Clc1cccc(NCOOC2(OOCNc3cccc(Cl)c3)CCCCCC2)c1`, for which the growth in the assay on DU-145 prostate was 103%; in the assay with K-562 leukemia, 32.6%; with MALME-3M melanoma it was 97%; in the assay with MDA-MB-231 breast it was 103%; in the assay with RXF 393 renal it was 114%; with SF-268 CNS it was 94.3%. Besides, the growth was 90.4% in the assay on SF-295 CNS, 86.8% with SF-539 CNS, 112% with UACC-257 melanoma and 97.3% with M14 melanoma.
`COC(=O)[C@@H](C)C[C@H](Cc1ccccc1)NC(=O)c1csc([C@@H](C[C@H](C(C)C)N(C)C(=O)[C@H](C)NC(=O)[C@H]2CCCN2C)OC(C)=O)n1`: the growth is 51.6% with DU-145 prostate; 11.5% in the assay on K-562 leukemia; 56.2% with MALME-3M melanoma; 63.6% in the assay on MDA-MB-231 breast; 21.8% in the assay on RXF 393 renal; 53.9% in the assay with SF-268 CNS. For the same compound, the growth in the assay on SF-295 CNS was 31.1%; in the assay on SF-539 CNS it was 39.9%; in the assay with UACC-257 melanoma it was 36.4%; with M14 melanoma, 37.5%.
Take `C[C@]12CCc3sc(NCCc4ccccc4)nc3C1=CC[C@@H]1[C@@H]2CC[C@]2(C)C(=O)CC[C@@H]12`: the growth with DU-145 prostate is 33.9%; in the assay on K-562 leukemia, 5.14% (active); in the assay on MALME-3M melanoma, 73.3%; with MDA-MB-231 breast, 83.1%; with RXF 393 renal, 20%; in the assay on SF-268 CNS, 83.9%. For the same compound, the growth in the assay with SF-295 CNS was 68.4%; in the assay with SF-539 CNS, 64.8%; in the assay with UACC-257 melanoma it was 87.4%; in the assay with M14 melanoma, 85.4%.
With `COC(=O)[C@@H](C)C[C@H](Cc1ccccc1)NC(=O)c1csc([C@@H](C[C@H](C(C)C)N(C)C(=O)[C@@H](NC(=O)C23CC(NC(C)=O)(C2)C3)C2CC2)OC(C)=O)n1`, the growth in the assay on DU-145 prostate was 61.6%; in the assay with K-562 leukemia, 14.2%; in the assay with MALME-3M melanoma, 56.4%; in the assay with MDA-MB-231 breast, 57.9%; in the assay with RXF 393 renal, 36.9%; in the assay with SF-268 CNS it was 55.6%. The growth with SF-295 CNS is 82%; in the assay with SF-539 CNS, 42.4%; in the assay with UACC-257 melanoma, 46.2%; in the assay with M14 melanoma, 41%.
`COc1ccc2c(c1)c(-c1nc(-c3cn(C)c4ncccc34)cs1)cn2CCN1CCOCC1`: the growth in the assay on DU-145 prostate is 36.3%; in the assay with K-562 leukemia, 9.83% (active); with MALME-3M melanoma, 71.5%; in the assay on MDA-MB-231 breast, 56.8%; in the assay with RXF 393 renal, 56.7%; in the assay on SF-268 CNS it was 48.4%. Moreover, the growth was 49.3% in the assay with SF-295 CNS, 48% in the assay with SF-539 CNS, 93.2% in the assay with UACC-257 melanoma and 31.9% in the assay on M14 melanoma.
For the compound `O=C(CC1(O)C(=O)Nc2ccc(Cl)cc21)c1ccc(C(=O)NCC2CCC3(CC2)OOC2(CCCCC2)OO3)cc1` (stereo not given), the growth was -60.1% (active) in the assay with DU-145 prostate; -56.9% (active) in the assay on K-562 leukemia; -51.5% (active) in the assay with MALME-3M melanoma; 16.8% in the assay on MDA-MB-231 breast; 18.5% in the assay with RXF 393 renal; 32.9% with SF-268 CNS. In addition, the growth in the assay on SF-295 CNS was 37.6%; in the assay with SF-539 CNS, -52.5% (active); in the assay on UACC-257 melanoma, 37.8%; in the assay on M14 melanoma, 52%.
With `CC(=O)OC1CCC2C3CCC4=C/C(=N/OC(=O)c5ccc(N(CCCl)CCCl)cc5)CCC4(C)C3CC(C)C12` (stereo not given), the growth is 79.6% with DU-145 prostate; 18.2% in the assay on K-562 leukemia; 76.3% with MALME-3M melanoma; 78.5% with MDA-MB-231 breast; 67.9% in the assay on RXF 393 renal; 62.9% in the assay with SF-268 CNS. Besides, the growth is 81.5% in the assay with SF-295 CNS, 75.6% with SF-539 CNS, 105% in the assay with UACC-257 melanoma and 89.6% with M14 melanoma.
For the compound `CCOc1ccccc1C(=O)OCC(Cl)(Cl)Cl`, the growth is 99.8% with DU-145 prostate; 98.8% in the assay with K-562 leukemia; 109% in the assay on MALME-3M melanoma; 114% in the assay with MDA-MB-231 breast; 109% with RXF 393 renal; 101% with SF-268 CNS. Further, the growth in the assay with SF-295 CNS was 105%; with SF-539 CNS, 101%; with UACC-257 melanoma, 112%; in the assay on M14 melanoma it was 103%.
As for `C/C(=C\c1cc(C(F)(F)F)nn1CCNC(=O)OC(C)(C)C)[C@@H]1C[C@@H]2O[C@]2(C)CCC[C@H](C)[C@H](O)[C@@H](C)C(=O)C(C)(C)[C@@H](O)CC(=O)O1`, the growth in the assay on DU-145 prostate was 63.2%; in the assay with K-562 leukemia, 31.9%; with MALME-3M melanoma, 70%; in the assay with MDA-MB-231 breast, 58.8%; in the assay on RXF 393 renal, 53.2%; with SF-268 CNS, 60.4%. The growth with SF-295 CNS was 75.5%; with SF-539 CNS, 57.5%; with UACC-257 melanoma, 83.5%; in the assay on M14 melanoma, 50.1%.
